In publication PMC5540273 (PLoS ONE, 2017):

Columns and labels:
Settings in all cases: concentration: 1 μM, replicates: in singlicate; n = 1
[1] = test system: T1, RSK2(Kin.Dom.1-N-terminal)
T1 construct: gene RPS6KA3

[2] = test system: T2, RSK2(Kin.Dom.2-C-terminal)
T2 construct: gene RPS6KA3

[3] = test system: T3, RSK3(Kin.Dom.1-N-terminal)
T3 construct: gene RPS6KA2

[4] = test system: T4, RSK3(Kin.Dom.2-C-terminal)
T4 construct: gene RPS6KA2

[5] = test system: T5, RSK4(Kin.Dom.1-N-terminal)
T5 construct: gene RPS6KA6

[6] = test system: T6, RSK4(Kin.Dom.2-C-terminal)
T6 construct: gene RPS6KA6

[7] = test system: S6K1
[8] = test system: SBK1
[9] = test system: SGK2
[10] = test system: SGK3
[11] = test system: SGK
[12] = test system: SIK2
[13] = test system: SIK
[14] = test system: SLK
[15] = test system: T7, SNARK
T7 construct: gene NUAK2

[16] = test system: SNRK
[17] = test system: SRC
[18] = test system: SRMS
[19] = test system: SRPK1
[20] = test system: SRPK2
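Note: KINOMEscan kinase panel screen.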

## [2H]C([2H])(c1cccc(C(F)(F)F)c1C)n1ccn2c(=O)nc(N3CCOCC3)cc12 [GSK2336394]
[1]
  %Inh: 0%
[2]
  %Inh: 18%
[3]
  %Inh: 9%
[4]
  %Inh: 0%
[5]
  %Inh: 0%
[6]
  %Inh: 21%
[7]
  %Inh: 12%
[8]
  %Inh: 24%
[9]
  %Inh: 1%
[10]
  %Inh: 0%
[11]
  %Inh: 0%
[12]
  %Inh: 0%
[13]
  %Inh: 0%
[14]
  %Inh: 22%
[15]
  %Inh: 0%
[16]
  %Inh: 0%
[17]
  %Inh: 0%
[18]
  %Inh: 0%
[19]
  %Inh: 37%
[20]
  %Inh: 0%

## CC(=O)Nc1ccc(COc2ccc(Nc3ccnc4cc(-c5ccccn5)ccc34)cc2)cc1.Cl [GW440148]
[1]
  %Inh: 0%
[2]
  %Inh: 6%
[3]
  %Inh: 3%
[4]
  %Inh: 11%
[5]
  %Inh: 0%
[6]
  %Inh: 26%
[7]
  %Inh: 0%
[8]
  %Inh: 0%
[9]
  %Inh: 0%
[10]
  %Inh: 8%
[11]
  %Inh: 0%
[12]
  %Inh: 0%
[13]
  %Inh: 4%
[14]
  %Inh: 0%
[15]
  %Inh: 15%
[16]
  %Inh: 0%
[17]
  %Inh: 29%
[18]
  %Inh: 88%
[19]
  %Inh: 46%
[20]
  %Inh: 12%

## O=C(NOCC1CC1)c1ccc(F)c(F)c1Nc1ccc(I)cc1Cl
[1]
  %Inh: 0%
[2]
  %Inh: 0%
[3]
  %Inh: 0%
[4]
  %Inh: 0%
[5]
  %Inh: 0%
[6]
  %Inh: 0%
[7]
  %Inh: 0%
[8]
  %Inh: 0%
[9]
  %Inh: 0%
[10]
  %Inh: 0%
[11]
  %Inh: 0%
[12]
  %Inh: 0%
[13]
  %Inh: 1%
[14]
  %Inh: 0%
[15]
  %Inh: 0%
[16]
  %Inh: 0%
[17]
  %Inh: 0%
[18]
  %Inh: 0%
[19]
  %Inh: 0%
[20]
  %Inh: 0%

## COc1ccc(S(=O)(=O)NC2CCN(c3cc(C)nc(Nc4cccc(C#N)c4)n3)CC2)cc1.O=C(O)C(F)(F)F [GSK1653539]
[1]
  %Inh: 0%
[2]
  %Inh: 0%
[3]
  %Inh: 1%
[4]
  %Inh: 0%
[5]
  %Inh: 0%
[6]
  %Inh: 21%
[7]
  %Inh: 0%
[8]
  %Inh: 0%
[9]
  %Inh: 0%
[10]
  %Inh: 4%
[11]
  %Inh: 0%
[12]
  %Inh: 0%
[13]
  %Inh: 0%
[14]
  %Inh: 8%
[15]
  %Inh: 0%
[16]
  %Inh: 0%
[17]
  %Inh: 0%
[18]
  %Inh: 0%
[19]
  %Inh: 0%
[20]
  %Inh: 0%

## COc1ccc(Nc2nccc(N3CCC(NC(=O)Nc4cc(C)ccc4C)C3)n2)cc1 (stereo not drawn) [GSK1379741]
[1]
  %Inh: 0%
[2]
  %Inh: 0%
[3]
  %Inh: 18%
[4]
  %Inh: 0%
[5]
  %Inh: 0%
[6]
  %Inh: 0%
[7]
  %Inh: 11%
[8]
  %Inh: 0%
[9]
  %Inh: 0%
[10]
  %Inh: 0%
[11]
  %Inh: 0%
[12]
  %Inh: 0%
[13]
  %Inh: 0%
[14]
  %Inh: 0%
[15]
  %Inh: 0%
[16]
  %Inh: 0%
[17]
  %Inh: 0%
[18]
  %Inh: 0%
[19]
  %Inh: 27%
[20]
  %Inh: 0%

## Cc1c(Cn2c(C)nn3c(=O)cc(N4CCOC(C)C4)nc23)cccc1C(F)(F)F (stereo not drawn) [GSK2344444]
[1]
  %Inh: 10%
[2]
  %Inh: 0%
[3]
  %Inh: 3%
[4]
  %Inh: 0%
[5]
  %Inh: 1%
[6]
  %Inh: 17%
[7]
  %Inh: 9%
[8]
  %Inh: 33%
[9]
  %Inh: 0%
[10]
  %Inh: 0%
[11]
  %Inh: 9%
[12]
  %Inh: 0%
[13]
  %Inh: 0%
[14]
  %Inh: 7%
[15]
  %Inh: 0%
[16]
  %Inh: 0%
[17]
  %Inh: 0%
[18]
  %Inh: 0%
[19]
  %Inh: 32%
[20]
  %Inh: 0%
